{
  "source": "the supplement of paper PMC4206461",
  "data": [
    {"tested_on": "Pseudomonas aeruginosa PA14 dppA1-A5 penta mutant + pBBR5.DppA1 (PA14_58350)", "test": "respiration area under curve with compound as sole nitrogen source, 24 h (OmniLog AUC (arbitrary units)); higher = more respiration / better utilisation as nitrogen source, active = 2000 or more", "conditions": "plate: PM8", "experimental": "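Biolog Phenotype MicroArray plates PM6-PM8: each di/tripeptide is the sole nitrogen source. Tetrazolium reduction was read in the OmniLog for 24 h at 37°C and summarised as area under the respiration curve (arbitrary units). Values below 2000 count as no respiration. Strain is the SBP penta mutant complemented with DppA1 on a plasmid under its native promoter. Lys/His/Cys peptides are excluded.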", "values": [
      {"molecule": "N[C@@H](Cc1ccc(O)cc1)C(=O)NCC(=O)NCC(=O)O", "respiration area under curve": "9440 (active)"}
    ]}
  ]
}
